From PubChem BioAssay AID1159580 (chemical genetic matrix, 2015)
Hit rate of the full screen: of about 5,500 compounds, about 2,000 (36%) were called active. Not shown: some 18% with an inconclusive outcome. Rule as the data show it: active = normalized growth mostly below about 0.91 (no sharp cut-off); inconclusive = no clear call, values can overlap the other calls; inactive = mostly above about 0.92. This is one part of the list.

Experiment: chemical genetic growth profiling, strain panel (AID 1159580);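 also: tested at 20 µM; growth read once vehicle control cultures reached saturation at 30 °C; 1 = growth at the plate median or of vehicle wells; lower values mean less growth of the strain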
Conditions: growth OD

Measured: normalized growth

COC(=O)/C(=C1\OC(=O)C(c2ccccc2)=C1O)c1ccccc1
active: S. cerevisiae deletion strains, locus YLR113W, strain HOG1, active compounds read low 0.827
inactive: S. cerevisiae deletion strains, locus YJL187C, strain SWE1, active compounds read low 0.98 | S. cerevisiae deletion strains, locus YJR043C, strain POL32, active compounds read low 1.02 | S. cerevisiae deletion strains, locus YJR066W, strain TOR1, active compounds read low 0.902 | S. cerevisiae deletion strains, locus YKL009W, strain mrt4, active compounds read low 1.01 | S. cerevisiae deletion strains, locus YKL068W, active compounds read low 0.965 | S. cerevisiae deletion strains, locus YKL085W, strain MDH1 (second series), active compounds read low 0.965 | S. cerevisiae deletion strains, locus YKL085W, strain MDH1, active compounds read low 0.965 | S. cerevisiae deletion strains, locus YKL160W, strain elf1, active compounds read low 0.969 | S. cerevisiae deletion strains, locus YKR001C, strain vps1, active compounds read low 1.03 | S. cerevisiae deletion strains, locus YKR026C, strain gcn3, active compounds read low 0.935 | S. cerevisiae deletion strains, locus YKR091W, strain srl3, active compounds read low 0.965 | S. cerevisiae deletion strains, locus YLL001W, strain dnm1, active compounds read low 0.97 | S. cerevisiae deletion strains, locus YLL026W, active compounds read low 0.974 | S. cerevisiae deletion strains, locus YLL041C, strain sdh2, active compounds read low 0.956 | S. cerevisiae deletion strains, locus YLR027C, strain aat2, active compounds read low 0.969 | S. cerevisiae deletion strains, locus YLR039C, strain RIC1, active compounds read low 1.03 | S. cerevisiae deletion strains, locus YLR058C, strain SHM2, active compounds read low 1.01 | S. cerevisiae deletion strains, locus YLR102C, strain apc9, active compounds read low 0.988 | S. cerevisiae deletion strains, locus YLR221C, strain rsa3, active compounds read low 0.981 | S. cerevisiae deletion strains, locus YLR258W, strain gsy2, active compounds read low 0.985 | S. cerevisiae deletion strains, locus YLR262C, strain YPT6 (second series), active compounds read low 0.915 | S. cerevisiae deletion strains, locus YLR262C, strain YPT6, active compounds read low 1 | S. cerevisiae deletion strains, locus YLR268W, strain sec22, active compounds read low 1.03 | S. cerevisiae deletion strains, locus YLR320W, strain mms22, active compounds read low 0.981 | S. cerevisiae deletion strains, locus YLR330W, strain CHS5, active compounds read low 0.996 | S. cerevisiae deletion strains, locus YLR342W, strain FKS1 (second series), active compounds read low 1 | S. cerevisiae deletion strains, locus YLR342W, strain FKS1, active compounds read low 0.976 | S. cerevisiae deletion strains, locus YLR357W, strain rsc2, active compounds read low 1.01 | S. cerevisiae deletion strains, locus YLR370C, strain arc18, active compounds read low 0.97 | S. cerevisiae deletion strains, locus YLR371W, strain rom2, active compounds read low 1 | S. cerevisiae deletion strains, locus YLR384C, strain iki3, active compounds read low 0.982 | S. cerevisiae deletion strains, locus YLR418C, strain cdc73, active compounds read low 0.996 | S. cerevisiae deletion strains, locus YML016C, strain PPZ1, active compounds read low 1.01 | S. cerevisiae deletion strains, locus YML032C, strain rad52, active compounds read low 0.987 | S. cerevisiae deletion strains, locus YML120C, strain ndi1, active compounds read low 0.985 | S. cerevisiae deletion strains, locus YML124C, strain tub3, active compounds read low 0.993 | S. cerevisiae deletion strains, locus YMR058W, strain fet3, active compounds read low 0.981 | S. cerevisiae deletion strains, locus YMR078C, strain ctf18, active compounds read low 1 | S. cerevisiae deletion strains, locus YMR125W, strain sto1, active compounds read low 0.982 | S. cerevisiae deletion strains, locus YMR129W, active compounds read low 0.965 | S. cerevisiae deletion strains, locus YMR205C, strain PFK2, active compounds read low 0.965 | S. cerevisiae deletion strains, locus YMR223W, strain ubp8, active compounds read low 0.98 | S. cerevisiae deletion strains, locus YMR231W, strain pep5, active compounds read low 0.98 | S. cerevisiae deletion strains, locus YMR307W, strain GAS1, active compounds read low 1.1 | S. cerevisiae deletion strains, locus YNL067W, strain RPL9B, active compounds read low 1.03 | S. cerevisiae deletion strains, locus YNL071W, strain lat1, active compounds read low 0.98 | S. cerevisiae deletion strains, locus YNL128W, strain TEP1, active compounds read low 1.02 | S. cerevisiae deletion strains, locus YNL183C, strain NPR1, active compounds read low 0.899 | S. cerevisiae deletion strains, locus YNL209W, strain ssb2, active compounds read low 0.967 | S. cerevisiae deletion strains, locus YNL233W, strain BNI4, active compounds read low 1.02 | S. cerevisiae deletion strains, locus YNL248C, strain rpa49, active compounds read low 0.985 | S. cerevisiae deletion strains, locus YNL250W, strain rad50, active compounds read low 0.998 | S. cerevisiae deletion strains, locus YNL271C, strain bni1, active compounds read low 0.986 | S. cerevisiae deletion strains, locus YNL298W, strain CLA4, active compounds read low 0.982 | S. cerevisiae deletion strains, locus YNL307C, strain MCK1, active compounds read low 0.988 | S. cerevisiae deletion strains, locus YNL322C, strain KRE1 (second series), active compounds read low 0.953 | S. cerevisiae deletion strains, locus YNR049C, strain mso1, active compounds read low 0.959 | S. cerevisiae deletion strains, locus YNR052C, strain pop2, active compounds read low 1.01 | S. cerevisiae deletion strains, locus YOL006C, strain TOP1, active compounds read low 1.17 | S. cerevisiae deletion strains, locus YOL012C, strain htz1 0.689 | S. cerevisiae deletion strains, locus YOL147C, strain pex11, active compounds read low 0.99 | S. cerevisiae deletion strains, locus YOR001W, strain rrp6, active compounds read low 0.974 | S. cerevisiae deletion strains, locus YOR061W, strain CKA2, active compounds read low 0.999 | S. cerevisiae deletion strains, locus YOR069W, strain VPS5, active compounds read low 0.995 | S. cerevisiae deletion strains, locus YOR070C, strain gyp1, active compounds read low 0.976 | S. cerevisiae deletion strains, locus YOR080W, strain dia2, active compounds read low 0.982 | S. cerevisiae deletion strains, locus YOR083W, strain WHI5, active compounds read low 0.968 | S. cerevisiae deletion strains, locus YOR106W, strain vam3, active compounds read low 1.01 | S. cerevisiae deletion strains, locus YOR136W, strain idh2, active compounds read low 1 | S. cerevisiae deletion strains, locus YOR144C, strain elg1, active compounds read low 0.984 | S. cerevisiae deletion strains, locus YOR184W, strain ser1, active compounds read low 1.01 | S. cerevisiae deletion strains, locus YOR231W, strain MKK1, active compounds read low 0.903 | S. cerevisiae deletion strains, locus YOR265W, strain rbl2, active compounds read low 0.961 | S. cerevisiae deletion strains, locus YOR270C, strain vph1, active compounds read low 0.974 | S. cerevisiae deletion strains, locus YOR290C, strain snf2, active compounds read low 0.948 | S. cerevisiae deletion strains, locus YOR316C, strain cot1, active compounds read low 0.981 | S. cerevisiae deletion strains, locus YPL051W, strain arl3, active compounds read low 0.983 | S. cerevisiae deletion strains, locus YPL055C, strain LGE1, active compounds read low 1.05 | S. cerevisiae deletion strains, locus YPL078C, strain atp4, active compounds read low 0.972 | S. cerevisiae deletion strains, locus YPL106C, strain sse1, active compounds read low 0.966 | S. cerevisiae deletion strains, locus YPL240C, strain hsp82, active compounds read low 0.956 | S. cerevisiae deletion strains, locus YPL241C, strain CIN2, active compounds read low 0.989 | S. cerevisiae deletion strains, locus YPL256C, strain CLN2, active compounds read low 0.865 | S. cerevisiae deletion strains, locus YPR119W, strain clb2, active compounds read low 0.99 | S. cerevisiae deletion strains, locus YPR141C, strain kar3, active compounds read low 0.965 | S. cerevisiae deletion strains, locus YPR163C, strain tif3, active compounds read low 0.997 | S. cerevisiae deletion strains, locus YPR167C, strain met16, active compounds read low 0.983 | S. cerevisiae deletion strains, strain wtn01, active compounds read low 1.01 | S. cerevisiae strains, strain wild type, active compounds read low 0.992
